Only some compounds are listed: those with a hit (about 0.62% of all), similar ones and a draw of the others.
BCR signal inh – chronic active BCR signaling inhibition. ABC-DLBCL IkBa-CBG/CBR reporter, luminescence ratio, 4 h. AID 493014. 0.05% of 340,000 active. Potency, µM (titrated, usually from 46.1 µM), hits mostly inhibitors; active = well fitted inhibition curve with a large enough effect in the signal ratio, with a control signal flat, not every such curve was filed as active; inconclusive = small, poorly fitted or top-dose-only effect, or effect the other way, or a change in a side signal; the % refers to the signal ratio
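Compounds up to 46 uM were incubated four hours with TMD8 cells whose green CBG68 luciferase is fused to IkappaBalpha; red CBR luminescence normalised the signal, and concentration-effect curves were fitted to fusion, red and ratio data.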
gsp antagonist – antagonists of gsp mutant (McCune-Albright syndrome); 0.4% of 340,000 active; Potency, µM (titrated, usually from 76.9 µM), most hits filed as inhibitors; gsp-mutant cells, cAMP HTRF, 30 min; AID 624288; calls by dose curve; cell line not stated here;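 also: intracellular cAMP measured with PDE inhibitor Ro 20-1724 present during compound exposure; nearly all actives have a fitted effect of over 65% in size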
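HTRF cAMP measurement after 30 min RT detection following 30 min, 37C compound treatment alongside […] (added as 300 uM solution) in G418-selected cells seeded at 2000/well and grown 16–24 h.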
MBNL1 CUG block – MBNL1-poly(CUG) RNA binding inhibition | Q9NR56 | TR-FRET MBNL1-His/biotin-(CUG)12 binding, 665/545 ratio | Potency, µM (doses to about 57.5 µM), usual class: inhibitors | 0.036% of 280,000 active | AID 2675; active = well fitted inhibition curve with a large enough effect in the signal ratio, with a control signal flat, not every such curve was filed as active; inconclusive = small, poorly fitted or top-dose-only effect, or effect the other way, or a change in a side signal; inactive = no such curve, though single readings can be large or run the other way; the % refers to the signal ratio
Target sequence (Q9NR56 whole entry, looked up): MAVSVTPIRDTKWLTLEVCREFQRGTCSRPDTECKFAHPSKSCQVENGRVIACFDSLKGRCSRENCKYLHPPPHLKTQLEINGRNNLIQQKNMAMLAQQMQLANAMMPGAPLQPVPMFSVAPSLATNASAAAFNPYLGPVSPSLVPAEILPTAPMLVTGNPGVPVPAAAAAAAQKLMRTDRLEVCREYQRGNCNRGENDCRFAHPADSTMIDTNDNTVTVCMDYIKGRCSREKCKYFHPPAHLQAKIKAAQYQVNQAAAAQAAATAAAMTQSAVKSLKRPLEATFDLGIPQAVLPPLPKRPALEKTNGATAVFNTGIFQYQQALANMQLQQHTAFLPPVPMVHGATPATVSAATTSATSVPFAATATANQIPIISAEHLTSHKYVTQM
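Compound titration spanned 92 nM–58 uM against the MBNL1-His/biotin-(CUG)12 complex. After 60 min at room temperature with 5 nM streptavidin-XL665 and 0.055 ng/ul terbium anti-His, ratiometric 665/545 nm emission (Ex 340 nm) normalized to controls.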
S-ASM inh – human S-ASM enzyme inhibition; placental ASM, HMU-PC fluorogenic substrate, 60 min; Potency, µM (top dose mostly 57.5 µM), actives largely listed as inhibitors; 0.006% of 340,000 active; P17405; active = well fitted inhibition curve with a large enough effect; inconclusive = small, poorly fitted or top-dose-only effect; inactive = no such curve, though single readings can be large or run the other way
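HMU-PC0 cleavage (9 uM final) by human placental ASM, 60 min at 37 °C following 10 min compound exposure at RT; stopped at pH 10, fluorescence Ex 386/Em 447 nm.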
gsp ag – gsp mutant agonism. AID 624287. gsp mutant cells, cAMP HTRF, 30 min. Potency, µM (highest dose often 76.9 µM), hits mostly activators. 0.13% of 340,000 active; active = well fitted activation curve with a large enough effect; inconclusive = small, poorly fitted or top-dose-only effect, or another doubt; inactive = no such curve, though single readings can be large or run the other way; cell line not stated here;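 also: phosphodiesterase inhibitor Ro 20-1724 added with compounds to block cAMP breakdown; nearly all actives have a fitted effect of over 60% in size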
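Cells in DMEM/10% FBS with G418 were pretreated with compounds in DMSO plus […] (300 uM stock) for 30 min at 37C. cAMP was measured by HTRF (cAMP-d2 plus anti-cAMP antibody-K) after 30 min at room temperature.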
Numbers stand for hits; 0 = inactive; ? = inconclusive; - = no result given; [ ] = another dose, or the depositor's remark.

SMILES	BCR signal inh	gsp antagonist	MBNL1 CUG block	S-ASM inh	gsp ag
O=C(N/N=C/c1ccc(F)cc1)c1ccc(Br)cc1	?	0	0	0	40µM
CC1=C(C(=O)NCc2ccc(C)cc2)C2(CCCCC2)OC1=O	0	-	-	-	-
CC(OC(=O)c1ccc(Br)o1)C(=O)NCC1CCCCC1 (stereo not given)	0	0	-	0	?
CCC(=O)Nc1cccc(-c2nc3ccccc3o2)c1	0	0	0	0	0
COCCCNCCCOc1ccc(C)cc1Br	0	0	0	0	0
Cc1ccc(NC(=O)COc2ccccc2C(N)=O)cc1S(=O)(=O)N1CCCCCC1	?	35.5µM	-	0	?
COc1cccc(NC(=O)COC(=O)CCC(=O)c2cccs2)c1	0	0	-	0	0
CN(C)c1ccc(NC(=O)C2C3C=CC(C3)C2C(=O)O)cc1 (stereo not given)	0	28.2µM	?	0	0
COc1ccc(OC)c(/C=C/c2ccc3cccc(O)c3n2)c1	11µM	-	0	-	-
COc1ccc(CCNC(=O)c2ccc(F)c(S(=O)(=O)N3CCCCC3)c2)cc1	-	-	-	-	0
Cc1cccc(NC(=O)CN2CCN(C(=O)c3ccc(-c4nc5ccccc5s4)o3)CC2)c1C	?	?	-	0	0[15.4 µM]
COc1ccc(-c2ocnc2C(=O)N2CCN(C(=O)C(c3ccccc3)c3ccccc3)CC2)cc1	?	25µM	0	0	0[15.4 µM]
CCc1ccc(CN(C)C(=O)c2cc(COc3cccc4cnccc34)on2)cc1	?	35.5µM	0	0	0
CC[n+]1c(/C=C/Nc2ccccc2)sc2ccccc21	0	45µM	0	0	0
CN(Cc1ccco1)c1ncnc2ccc(-c3cccc(Cl)c3)cc12	0	-	-	-	-
C#CCN(C[C@@H]1[C@@H](OC(=O)NCc2ccccc2)[C@@H](OC(=O)NCc2ccccc2)CN(C(=O)OC(C)C)N1C(=O)OC(C)C)S(=O)(=O)c1ccc(C)cc1	-	-	-	-	0
O=C(Nc1cc(Cl)ccc1O)c1snnc1-c1ccccc1	?	22.4µM	0	0	0
Cc1c(NS(=O)(=O)c2cc(C(=O)NC(C)c3ccccc3)ccc2Cl)c(=O)n(-c2ccccc2)n1C (stereo not given)	0	0	-	0	0
Cc1cccc([C@@H]2[C@@H]3C(=O)N(Cc4ccccc4)C(=O)[C@@H]3[C@]3(C)C(=O)N(c4cccc(F)c4)C(=O)N23)c1	?	28µM	-	0	-
COc1ccccc1N1CCN(C(=O)c2ccc(Cl)c(S(=O)(=O)N3CCOCC3)c2)CC1	0	0	0	-	0[15.4 µM]
c1ccc(-c2nc(NCc3cccnc3)c3ccccc3n2)cc1	?	0	0	0	0
c1ccc(-c2cn3c(n2)CCC3)cc1	0	0	0	0	0
O=C(c1cc(COc2cccc3cnccc23)on1)N1CCC(c2ccccc2Cl)C1 (stereo not given)	?	28.2µM	0	0	0
CC(=O)Nc1ccc(Oc2cc(C#N)c(C#N)cc2N2CCOCC2)cc1	21µM	0	0	0	0
CCOC(=O)c1sc(N2C(=O)C(O)=C(C(=O)c3ccc(C)o3)C2c2ccc(OC)c(OC)c2)nc1C (stereo not given)	0	0	0	0	?
SMILES	BCR signal inh	gsp antagonist	MBNL1 CUG block	S-ASM inh	gsp ag
Cn1ccnc1SCC(=O)c1ccc(O)cc1	0	0	-	0	0
O=[N+]([O-])c1ccc(S(=O)(=O)Nc2ccc(-c3ccc(N4CCCC4)nn3)cc2)cc1	0	20µM	-	0	0
C[C@H](CO)N1C[C@H](C)[C@H](CN(C)Cc2ccccc2)Oc2ncc(Br)cc2C1=O	-	-	-	-	0
COC(=O)c1sc(NC(=S)NNC(=O)c2c(Br)c(C)nn2C)c(C(=O)OC)c1C	0	0	0	0	?
COc1ccc(S(N)(=O)=O)cc1C(=O)NC1CCCc2ccccc21 (stereo not given)	0	0	0	0	0[15.4 µM]
COC(=O)c1ccc(/C=C2\SC(=S)N(CCCC(=O)N3CCOCC3)C2=O)cc1	-	0	-	0	0
O=C(N/N=C\c1cn(-c2ccccc2)nc1-c1ccccc1)c1ccc(Br)o1	0	?	0	0	0
Cc1nc(N2CCN(C(=O)c3ccco3)CC2)c2c3c(sc2n1)CC(C)CC3 (stereo not given)	?	14.1µM	0	0	0
COc1cc(C2C(C#N)=C(C)NC(C)=C2C#N)cc(OC)c1OC	?	0	0	0	8.91µM
CCOC(=O)c1c(NC(=O)COc2cccc3c2CCN(C)C3=O)sc2c1CCC2	?	14.1µM	-	0	0
COCCN(CCOC)C(=O)c1cc2c(=O)n3ccccc3nc2s1	?	0	?	0	4µM
CN(Cc1ccco1)c1ncnc2ccc(-c3ccc4c(ccn4C)c3)cc12	6.5µM	-	-	0	-
Cc1cn([C@H]2C[C@H](O)[C@@H](CNCc3ccc(CN(C)S(C)(=O)=O)o3)O2)c(=O)[nH]c1=O	-	-	-	-	0
COc1ccccc1CNC(=O)c1cc(-c2ccccc2C)n(CC2CC(c3cccc([N+](=O)[O-])c3)=NO2)n1 (stereo not given)	0	0	-	0	-
Cc1cc(O)c(CN2CCN(S(=O)(=O)c3cccs3)CC2)cc1C(C)C	0	0	-	0	?
S=c1[nH]c2ccccc2n2cccc12	0	0	?	0	22µM
Cc1cc(F)ccc1S(=O)(=O)Nc1nc2ccccc2nc1Cl	?	0	0	0	22µM
CCN(CC)C(=O)c1cc2c(=O)n3ccccc3nc2s1	0	0	?	0	?
Clc1ccc(-c2csc(-c3ccno3)n2)cc1	?	0	0	0	0[15.4 µM]
O=C(O)CC(c1ccc(C(F)(F)F)cc1)N1Cc2ccccc2C1=O (stereo not given)	0	0	0	0	0
CC(=O)Nc1ccc(S(=O)(=O)Nc2nc3ccccc3nc2Cl)cc1	0	0	0	0	7.9µM
O=C(C1CCC(CNS(=O)(=O)c2cccc3nsnc23)CC1)N1CC=C(c2ccccc2)CC1 (stereo not given)	?	35.5µM	?	0	0
COc1cc(C2C(C#N)=C(N)Oc3cc(N)ccc32)cc(OC)c1OC (stereo not given)	?	0[15.4 µM]	0	0	0
CCOC(=O)C1=CN(Cc2cccc(F)c2)S(=O)(=O)N(CC)C1c1ccccc1 (stereo not given)	0	0	-	0	-
COc1ccc(C)cc1NC(=O)Cc1c(C(=O)O)c(C)cn1C	0	-	-	-	-
SMILES	BCR signal inh	gsp antagonist	MBNL1 CUG block	S-ASM inh	gsp ag
COCCCn1c(C(=O)N2CCOCC2)cc2c(=O)n3ccccc3nc21	0	0	0	0	?
CCOC(=O)c1sc(SCC(=O)Nc2ccc(N(C)C)cc2)nc1N	?	28µM	?	0	0
Cc1c(NC(=O)/C(C#N)=C/c2c(Oc3ccccc3)nc3ccccn3c2=O)c(=O)n(-c2ccccc2)n1C	18µM	0	?	0	0
O=C(NCc1cccnc1)c1cc(C(=O)C2CC2)c[nH]1	0	11µM	0	0	0[15.4 µM]
Cc1cn(CC(=O)NCC2CCCO2)c(=O)[nH]c1=O (stereo not given)	-	0	-	0	-
CN(C)/C=C/c1onc(-c2ccccc2Cl)c1C#N	?	11µM	-	0	0[15.4 µM]
Cc1nc2ncnn2c(N2CCCC(C(=O)Nc3ccc4c(c3)CCC4)C2)c1C (stereo not given)	0	39.8µM	0	0	?
CCc1ccc(NC(=O)Nc2ccc3c(c2)N(C)C(=O)CS3)cc1	?	35.5µM	0	0	0
CCN(CC)S(=O)(=O)c1cccc(NC(=O)COc2ncnc3sccc23)c1	0	0	0	0	25µM
CCN(CC)S(=O)(=O)c1ccc(Cl)c(NC(=O)CSc2cccc[n+]2[O-])c1	0	0	-	0	8.9µM
